From PubChem
FAS-TE inh: inhibitors of human fatty acid synthase thioesterase domain; 360,000 tested, 0.67% active; recombinant FAS-TE, OMFH fluorogenic substrate, fluorescence endpoint; P49327; AID 602261; inhibition, % at 15 µM;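 active = compounds whose normalised, plate-corrected inhibition of enzyme fluorescence in the single-dose primary screen is 50% or more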;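 note: 0% = DMSO with enzyme and 100% = substrate without enzyme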
H9c2 protect: myocardial damage modulation in H9c2 cells. H9c2 cardiomyocytes, H2O2 injury protection, ATPLite, 2 h. protection from H2O2 cell death, % at 20 µM. 360,000 tested, 0.63% active. AID 588492;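 active = compounds giving at least 50% protection of heart cells from peroxide-induced death in the single-dose screen, raw or plate-pattern-corrected value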;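 note: 0% = DMSO wells with peroxide and 100% = DMSO wells without peroxide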
aDG glyco up: increases alpha dystroglycan glycosylation. activation, % at 10 µM. Pro5-aDG cells, alpha-DG glycosylation AlphaScreen (IIH6); 0% Pro5, 100% B10-LARGE cell signal. AID 624168. 360,000 tested, 0.22% active;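 active = activation of at least 8% versus controls, or a plate z-score of at least 8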;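 note: Pro5 are CHO cells carrying HIG-tagged alpha-DG that lacks glycosylation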
Yeast superoxide: yeast age-related superoxide inhibition as caloric restriction mimetic. S. cerevisiae aged cells, superoxide DHE fluorescence; active compounds read low. superoxide response (% of plate mean), % at 10 µM. 330,000 tested, 0.18% active;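 active = superoxide response under a set limit, about three screen SD below normal, cut at about 65% in these data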;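 note: yeast aged for seven days with compound at 30 °C before DHE staining; 100% = average MFI of all compound-treated wells on the plate with controls excluded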
MPTP inh: blocks calcium-induced mitochondrial swelling. isolated mouse mitochondria, Ca2+ swelling absorbance, 30 min. inhibition, % at 10 µM. 360,000 tested, 1.4% active;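 active = inhibition of 50% or more, scaled per plate between neutral and stimulator controls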;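 note: 0% = DMSO wells given calcium and 100% = 1 mM EGTA wells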
Mot1-301 SUMO: inhibitors of SUMOylation pathway: yeast Mot1-301 growth rescue | S. cerevisiae Mot1-301 growth rescue, ATP luminescence, 38.5C; percent above DMSO median, 100 means doubled | growth rescue, % at 18.8 µM | 320,000 tested, 1% active | AID 2716;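 active = every valid replicate shows activation above 250% relative to neutral control wells; inactive = the rest, any valid replicate at or below 250%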;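 note: OY570 slx delta 5 strain wells were the positive control but not used for scaling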
* marks the source's active call; other numbers are inactive results; . = no result shown; ! = a repeat was not active. An excerpt weighted towards active compounds, which were near 3.8% of everything screened.

SMILES	FAS-TE inh	H9c2 protect	aDG glyco up	Yeast superoxide	MPTP inh	Mot1-301 SUMO
Cc1cc(=O)oc2cc(OCC(=O)N3CCN(C(=O)C4COc5ccccc5O4)CC3)c(Cl)cc12 (configuration not stated)	26	58*	0	110	1	-10
Cc1nc2ccccc2c(=O)[nH]1	-10	69*	0	111	-1	-13
Cc1c(O)ccc(/C=N/Nc2ncccc2[N+](=O)[O-])c1O	0	15	5.8*	85	4	-17
N#Cc1ccc(N=c2ssnc2Cl)cc1	-10	-4	0	110	2	303*!
CCCCc1cc(=O)oc2cc(OCC(=O)N[C@@H](Cc3ccccc3)C(=O)O)ccc12	15	0	0	141	0	523*
CCOC(=O)c1ccccc1NC(=O)c1ccc2c(=O)n3c(nc2c1)CCCCC3	36	51*	0	97	0	-9
COc1cccc(/C=N/Nc2ncnc3scc(-c4ccccc4)c23)c1O	30	70*	1	76	19	-2
CCN(CC)C(=O)c1ccc2c3c(cccc13)C(=O)N(CCc1ccc(OC)c(OC)c1)C2=O	5	71*	0	99	2	.
COc1ccccc1CNC(=O)COC(=O)c1ccc(NC(N)=O)cc1	-2	10	0	103	-2	325*
O=C(C1=NN(c2ccccc2)C2C(=O)N(c3ccccc3)C(=O)C12)c1ccccc1 (configuration not stated)	24	1	0	97	1	-2
Nc1c(C(=O)O)sc2nc(-c3ccccc3)c3c(c12)CCCC3	15	0	0	94	2	-28
Cc1ccc(N2C(=O)C3C4CC(=O)C(c5ccccc54)C3C2=O)cc1 (configuration not stated)	0	8	0	91	0	4
Cc1ccc(S(=O)(=O)N2CCN(C(=O)C3CCN(c4ncnc5sc(C)c(C)c45)CC3)CC2)c(C)c1	45	-25	4	.	34	.
NC(=O)c1ccccc1OCC(=O)Nc1cccnc1Cl	-13	53*	0	103	-1	117
O=C1/C(=N\S(=O)(=O)c2cccs2)C([n+]2cccc(Cc3ccccc3)c2)=C([O-])c2ccccc21	-46	-14	3.6*	122	2	8
Cc1ccc(C(C(=O)NCc2ccccc2)N(Cc2ccco2)C(=O)c2snc(C(N)=O)c2N)o1 (configuration not stated)	8	61*	0	88	2	-3
Cc1ccc(S(=O)(=O)N2[C@@H](c3ccc(Cl)c(Cl)c3)C(C(=O)O)=C[C@H]2C(C)(C)C)cc1	16	-10	0	93	2	312*
CC1C(c2ccccc2)=Nn2c(=O)n(-c3ccccc3)c(=O)n21 (configuration not stated)	-1	-1	2	.	0	.
COc1ccc(C2=CC(=O)CC(c3ccc(OC)cc3)C2)cc1 (configuration not stated)	19	-8	0	95	0	673*
Cc1c(C=O)c2ccccn2c1C(=O)c1ccc(Cl)c([N+](=O)[O-])c1	12	51*	1	103	2	860
O=C(/C=C/c1ccco1)Nc1nc(-c2ccccn2)cs1	-4	50*	2	101	-1	-2
O=[N+]([O-])c1cc(S(=O)(=O)N2CCCC2)ccc1NCCCN1CCOCC1	-1	3	0	116	0	-17
CCOC(=O)c1c(NC(=O)COC(=O)Cc2n[nH]c(=O)c3ccccc23)sc(C(=O)NC)c1C	-5	106*	0	88	0	10
O=C(CSc1ccccc1F)NC(=O)NC1CCCC1	-5	0	0	.	0	.
CC(NC(=O)Cn1nc(C(=O)O)c2ccccc2c1=O)c1ccccc1 (configuration not stated)	-8	81*	0	106	-2	18
SMILES	FAS-TE inh	H9c2 protect	aDG glyco up	Yeast superoxide	MPTP inh	Mot1-301 SUMO
Cc1ccc(S(=O)(=O)N(Cc2ccc([N+](=O)[O-])cc2)C(=O)N2CCN(C)CC2)cc1	-4	-6	0	.	-1	.
CC(C)(C)C(=O)Nc1nnc(SCC(=O)NC2CCCCC2)s1	-6	4	0	103	0	11
O=C(N/N=C/c1sc(N2CCOCC2)nc1-c1ccccc1)c1cccc(S(=O)(=O)N2CCOCC2)c1	46	54*	0	92	2	5
COc1ccc(Cc2nc3ccc(C(=O)NCC4COCCO4)cc3o2)cc1 (configuration not stated)	0	-3	0	110	-1	24
O=C(CSc1nc2ccccc2c(=O)[nH]1)N1CCOCC1	-6	67*	0	96	-1	-4
COc1ccc(CN(CC(=O)NC2CCCCC2)C(=O)CCC(=O)Nc2nccs2)cc1	0	1	0	106	-3	12
COc1cc(OC)cc(C(=O)Nc2ccc(C(=O)Nc3ccccc3OC)cc2)c1	26	51*	0	105	1	60
COc1ccc(C(C(=O)NCc2ccccc2)N(Cc2ccco2)C(=O)c2snc(C(N)=O)c2N)cc1 (configuration not stated)	8	80*	0	100	0	-12
Cn1c2ccccc2c2cc(/C=N/NC(=O)c3cc(O)ccc3O)ccc21	10	53*	-1	97	3	-8
O=C(Nc1ccccc1C(=O)NCCCN1CCOCC1)c1cccc([N+](=O)[O-])c1	2	1	0	.	1	1
Cc1cn([C@H]2C[C@H](O)[C@@H](CCC(=O)NCCc3cccs3)O2)c(=O)[nH]c1=O	-13	6	0	.	-3	.
COc1cccc(C(=O)Nc2cccc(-c3nnc(-c4ccco4)o3)c2)c1	14	113*	-1	105	1	9
CN1CCN(S(=O)(=O)c2cccc(C(=O)N(C)C(c3ccccc3)c3ccccc3)c2)CC1	-4	-6	0	94	-3	-14
CC(C)C[C@H](NC(=O)C1CCN(S(=O)(=O)c2ccccc2)CC1)C(=O)NCc1ccncc1	-5	2	4	113	-2	-10
Cc1cccc[n+]1CC(=O)c1ccc(NC(=O)c2ccccc2)cc1	-3	3	0	97	-1	317*
CCCC(=O)Nc1cc(C)c2c(=O)oc3ccccc3c2n1	5	104*	0	98	0	8
COc1ccc(-c2cc(=O)oc3cc(OC(C)C(=O)O)ccc23)cc1 (configuration not stated)	-6	6	0	104	4	34
COc1ccccc1CN1CC(C(=O)NCc2nc3ccccc3n2C)CCC1=O (configuration not stated)	0	6	0	93	-2	-20
O=C(CSc1nc2ccccc2o1)N/N=C/c1ccccc1	-2	-3	0	92	2	2
Cc1ccc(Nc2c(-c3ccc(N(C)C)cc3)nc3ncccn23)cc1	2	-4	0	103	3	328*
